# Data published in the supplement of paper PMC8728848.
# This excerpt belongs to a sample that is enriched for the strongest signals.
# What was measured:
# Assay in all cases: glycan array binding signal (z-score within array); higher = stronger binding
# Settings in all cases: glycan notation: IUPAC condensed, linker removed
# [1] = tested on: Man(a1-2)Man(a1-2)Man(a1-3)Man
# Outline: (§1)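 From the Consortium for Functional Glycomics database, 3228 arrays were curated, keeping only those whose protein sequence was available. Binding is given as a within-array Z-score averaged across arrays sharing a protein sequence and across linkers. Negative Z-scores can be read as non-binding.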
# [2] = tested on: Man(a1-2)Man(a1-3)[Man(a1-2)Man(a1-6)]Man
# Outline: as §1
# Kdn(a2-3)Gal(b1-4)GlcNAc = tested on: Kdn(a2-3)Gal(b1-4)GlcNAc
# Outline: as §1
# [3] = tested on: Man(a1-2)Man(a1-6)[Man(a1-3)]Man(a1-6)[Man(a1-2)Man(a1-2)Man(a1-3)]Man(b1-4)GlcNAc(b1-4)GlcNAc
# Outline: as §1
# Man(a1-2)Man(a1-3)Man = tested on: Man(a1-2)Man(a1-3)Man
# Outline: as §1
# [4] = tested on: Man(a1-2)Man(a1-2)Man(a1-6)[Man(a1-3)]Man
# Outline: as §1
# [5] = tested on: Man(a1-2)Man(a1-3)[Man(a1-2)Man(a1-6)]Man(a1-6)[Man(a1-2)Man(a1-2)Man(a1-3)]Man(b1-4)GlcNAc(b1-4)GlcNAc
# Outline: as §1
# [6] = tested on: Man(a1-2)Man(a1-3)[Man(a1-2)Man(a1-6)]Man(a1-6)[Man(a1-2)Man(a1-2)Man(a1-3)]Man
# Outline: as §1
# [7] = tested on: Man(a1-2)Man(a1-3)[Man(a1-6)]Man(a1-6)[Man(a1-2)Man(a1-3)]Man(b1-4)GlcNAc(b1-4)GlcNAc
# Outline: as §1
# [8] = tested on: Man(a1-2)Man(a1-6)[Man(a1-3)]Man(a1-6)[Man(a1-2)Man(a1-2)Man(a1-3)]Man
# Outline: as §1
substance,measurement,setting,value
AgI/IIC123-GFP (Streptococcus mutans),glycan array binding signal (z-score),[1],-0.465
same,glycan array binding signal (z-score),[2],0.368
"SiiE (Salmonella typhimurium), A0A0H3NVH0",glycan array binding signal (z-score),Kdn(a2-3)Gal(b1-4)GlcNAc,2.58
same,glycan array binding signal (z-score),[3],-0.297
LcI (Legionella pneumophila),glycan array binding signal (z-score),[2],-0.584
"Wza (Escherichia coli), P0A930",glycan array binding signal (z-score),[1],2.8
"BambL (Burhholderia ambifaria), Q0B4G1",glycan array binding signal (z-score),Man(a1-2)Man(a1-3)Man,-0.316
Actinohivin (Actinomycete K97),glycan array binding signal (z-score),[1],3.74
same,glycan array binding signal (z-score),[4],16.1
same,glycan array binding signal (z-score),Man(a1-2)Man(a1-3)Man,1.82
same,glycan array binding signal (z-score),[5],3.83
same,glycan array binding signal (z-score),[6],12.4
same,glycan array binding signal (z-score),[2],1.78
same,glycan array binding signal (z-score),[7],3.51
same,glycan array binding signal (z-score),[3],6.4
same,glycan array binding signal (z-score),[8],8.54
"SpGH101 (Streptococcus pneumoniae), Q8DR60",glycan array binding signal (z-score),Man(a1-2)Man(a1-3)Man,-0.182
same,glycan array binding signal (z-score),[5],-0.2
